# According to the supplement of paper PMC4466140:
# Key:
# Assay in all cases: SPOT peptide array binding signal intensity (averaged, normalized) (arbitrary units (background-subtracted, floor 0; scale differs between SH3 domains)); higher = stronger binding of the SH3 domain to the peptide
# AgAbp1 = biological target: AgAbp1
# Procedure: (§1)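 GST-tagged SH3 domains from S. cerevisiae (Sc), A. gossypii (Ag), C. albicans (Ca) and S. pombe (Sp) were incubated at 10 ug/ml overnight at 4 C on cellulose SPOT membranes carrying 292 synthetic 15-mer peptides mined from the S. cerevisiae proteome (cysteines replaced by serines). Binding was detected with anti-GST antibody, HRP secondary and chemiluminescence, quantified with Genespotter, and reported as normalized spot intensities averaged over biological replicates.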
# AgBbc1 = biological target: AgBbc1
# Procedure: as §1
# AgBem1-D1 = biological target: AgBem1-D1
# Procedure: as §1
# AgBzz1-D1 = biological target: AgBzz1-D1
# Procedure: as §1
# AgBzz1-D2 = biological target: AgBzz1-D2
# Procedure: as §1
# AgCyk3 = biological target: AgCyk3
# Procedure: as §1
# AgFus1 = biological target: AgFus1
# Procedure: as §1
# AgHof1 = biological target: AgHof1
# Procedure: as §1
# AgHse1 = biological target: AgHse1
# Procedure: as §1
# AgLsb1 = biological target: AgLsb1
# Procedure: as §1
# AgLsb4 = biological target: AgLsb4
# Procedure: as §1
# AgMyo5 = biological target: AgMyo5
# Procedure: as §1
# AgNbp2 = biological target: AgNbp2
# Procedure: as §1
# AgRvs167 = biological target: AgRvs167
# Procedure: as §1
# AgSho1 = biological target: AgSho1
# Procedure: as §1
# AgSla1-D1-D2 = biological target: AgSla1-D1-D2
# Procedure: as §1
# AgSla1-D3 = biological target: AgSla1-D3
# Procedure: as §1
# CaAbp1-D1 = biological target: CaAbp1-D1
# Procedure: as §1
# CaAbp1-D2 = biological target: CaAbp1-D2
# Procedure: as §1
# CaBbc1 = biological target: CaBbc1
# Procedure: as §1
# CaBem1-D1 = biological target: CaBem1-D1
# Procedure: as §1
# CaBzz1-D1 = biological target: CaBzz1-D1
# Procedure: as §1
# CaBzz1-D2 = biological target: CaBzz1-D2
# Procedure: as §1
# CaCyk3 = biological target: CaCyk3
# Procedure: as §1
# CaFus1 = biological target: CaFus1
# Procedure: as §1
# CaHof1 = biological target: CaHof1
# Procedure: as §1
# CaHse1 = biological target: CaHse1
# Procedure: as §1
# CaLsb1 = biological target: CaLsb1
# Procedure: as §1
# CaLsb4 = biological target: CaLsb4
# Procedure: as §1
# CaMyo5 = biological target: CaMyo5
# Procedure: as §1
# CaNbp2 = biological target: CaNbp2
# Procedure: as §1
# CaRvs167 = biological target: CaRvs167
# Procedure: as §1
# CaRvs167-3 = biological target: CaRvs167-3
# Procedure: as §1
# CaSho1 = biological target: CaSho1
# Procedure: as §1
# CaSla1-D1-D2 = biological target: CaSla1-D1-D2
# Procedure: as §1
# CaSla1-D3 = biological target: CaSla1-D3
# Procedure: as §1
# ScAbp1 = biological target: ScAbp1
# Procedure: as §1
# ScBbc1 = biological target: ScBbc1
# Procedure: as §1
# ScBem1-D1 = biological target: ScBem1-D1
# Procedure: as §1
# ScBzz1-D1 = biological target: ScBzz1-D1
# Procedure: as §1
# ScBzz1-D2 = biological target: ScBzz1-D2
# Procedure: as §1
# ScCyk3 = biological target: ScCyk3
# Procedure: as §1
# ScFus1 = biological target: ScFus1
# Procedure: as §1
# ScHof1 = biological target: ScHof1
# Procedure: as §1
# ScHse1 = biological target: ScHse1
# Procedure: as §1
# ScLsb1 = biological target: ScLsb1
# Procedure: as §1
# ScLsb2 = biological target: ScLsb2
# Procedure: as §1
# ScLsb3 = biological target: ScLsb3
# Procedure: as §1
# ScLsb4 = biological target: ScLsb4
# Procedure: as §1
# ScMyo3 = biological target: ScMyo3
# Procedure: as §1
# ScMyo5 = biological target: ScMyo5
# Procedure: as §1
# ScNbp2 = biological target: ScNbp2
# Procedure: as §1
# ScPex13 = biological target: ScPex13
# Procedure: as §1
# ScRvs167 = biological target: ScRvs167
# Procedure: as §1
# ScSho1 = biological target: ScSho1
# Procedure: as §1
# ScSla1-D1-D2 = biological target: ScSla1-D1-D2
# Procedure: as §1
# ScSla1-D3 = biological target: ScSla1-D3
# Procedure: as §1
# SpAbp1-D1 = biological target: SpAbp1-D1
# Procedure: as §1
# SpBbc1 = biological target: SpBbc1
# Procedure: as §1
# SpBzz1-D1 = biological target: SpBzz1-D1
# Procedure: as §1
# SpBzz1-D2 = biological target: SpBzz1-D2
# Procedure: as §1
# SpCyk3 = biological target: SpCyk3
# Procedure: as §1
# SpHof1 = biological target: SpHof1
# Procedure: as §1
# SpHof1-2 = biological target: SpHof1-2
# Procedure: as §1
# SpHof1-3 = biological target: SpHof1-3
# Procedure: as §1
# SpHse1 = biological target: SpHse1
# Procedure: as §1
# SpLsb1 = biological target: SpLsb1
# Procedure: as §1
# SpLsb4 = biological target: SpLsb4
# Procedure: as §1
# SpMyo1 = biological target: SpMyo1
# Procedure: as §1
# SpNbp2 = biological target: SpNbp2
# Procedure: as §1
# SpPex13 = biological target: SpPex13
# Procedure: as §1
# SpRvs167 = biological target: SpRvs167
# Procedure: as §1
# SpSla1-D1-D2 = biological target: SpSla1-D1-D2
# Procedure: as §1
# SpSla1-D3 = biological target: SpSla1-D3
# Procedure: as §1
binder,measurement,setting,value
YHSRRHPLALGFKYV,SPOT peptide array binding signal intensity,AgAbp1,25.5
same,SPOT peptide array binding signal intensity,AgBbc1,12
same,SPOT peptide array binding signal intensity,AgBem1-D1,86
same,SPOT peptide array binding signal intensity,AgBzz1-D1,≤ 0
same,SPOT peptide array binding signal intensity,AgBzz1-D2,≤ 0
same,SPOT peptide array binding signal intensity,AgCyk3,4
same,SPOT peptide array binding signal intensity,AgFus1,566
same,SPOT peptide array binding signal intensity,AgHof1,19
same,SPOT peptide array binding signal intensity,AgHse1,187
same,SPOT peptide array binding signal intensity,AgLsb1,2
same,SPOT peptide array binding signal intensity,AgLsb4,2
same,SPOT peptide array binding signal intensity,AgMyo5,3.25
same,SPOT peptide array binding signal intensity,AgNbp2,41.5
same,SPOT peptide array binding signal intensity,AgRvs167,7.67
same,SPOT peptide array binding signal intensity,AgSho1,26
same,SPOT peptide array binding signal intensity,AgSla1-D1-D2,26
same,SPOT peptide array binding signal intensity,AgSla1-D3,17
same,SPOT peptide array binding signal intensity,CaAbp1-D1,156
same,SPOT peptide array binding signal intensity,CaAbp1-D2,81.5
same,SPOT peptide array binding signal intensity,CaBbc1,6.75
same,SPOT peptide array binding signal intensity,CaBem1-D1,121
same,SPOT peptide array binding signal intensity,CaBzz1-D1,64
same,SPOT peptide array binding signal intensity,CaBzz1-D2,22
same,SPOT peptide array binding signal intensity,CaCyk3,4
same,SPOT peptide array binding signal intensity,CaFus1,630
same,SPOT peptide array binding signal intensity,CaHof1,4.5
same,SPOT peptide array binding signal intensity,CaHse1,38.5
same,SPOT peptide array binding signal intensity,CaLsb1,1.75
same,SPOT peptide array binding signal intensity,CaLsb4,≤ 0
same,SPOT peptide array binding signal intensity,CaMyo5,38.5
same,SPOT peptide array binding signal intensity,CaNbp2,204
same,SPOT peptide array binding signal intensity,CaRvs167,44
same,SPOT peptide array binding signal intensity,CaRvs167-3,103
same,SPOT peptide array binding signal intensity,CaSho1,153
same,SPOT peptide array binding signal intensity,CaSla1-D1-D2,124
same,SPOT peptide array binding signal intensity,CaSla1-D3,23.5
same,SPOT peptide array binding signal intensity,ScAbp1,54
same,SPOT peptide array binding signal intensity,ScBbc1,2.75
same,SPOT peptide array binding signal intensity,ScBem1-D1,58
same,SPOT peptide array binding signal intensity,ScBzz1-D1,1.5
same,SPOT peptide array binding signal intensity,ScBzz1-D2,40.5
same,SPOT peptide array binding signal intensity,ScCyk3,13.5
same,SPOT peptide array binding signal intensity,ScFus1,368
same,SPOT peptide array binding signal intensity,ScHof1,16.5
same,SPOT peptide array binding signal intensity,ScHse1,480
same,SPOT peptide array binding signal intensity,ScLsb1,1.5
same,SPOT peptide array binding signal intensity,ScLsb2,6.5
same,SPOT peptide array binding signal intensity,ScLsb3,≤ 0
same,SPOT peptide array binding signal intensity,ScLsb4,12
same,SPOT peptide array binding signal intensity,ScMyo3,18.8
same,SPOT peptide array binding signal intensity,ScMyo5,24.2
same,SPOT peptide array binding signal intensity,ScNbp2,102
same,SPOT peptide array binding signal intensity,ScPex13,10.5
same,SPOT peptide array binding signal intensity,ScRvs167,31.2
same,SPOT peptide array binding signal intensity,ScSho1,592
same,SPOT peptide array binding signal intensity,ScSla1-D1-D2,65
same,SPOT peptide array binding signal intensity,ScSla1-D3,4.75
same,SPOT peptide array binding signal intensity,SpAbp1-D1,130
same,SPOT peptide array binding signal intensity,SpBbc1,8.75
same,SPOT peptide array binding signal intensity,SpBzz1-D1,122
same,SPOT peptide array binding signal intensity,SpBzz1-D2,2
same,SPOT peptide array binding signal intensity,SpCyk3,3
same,SPOT peptide array binding signal intensity,SpHof1,42.8
same,SPOT peptide array binding signal intensity,SpHof1-2,10.8
same,SPOT peptide array binding signal intensity,SpHof1-3,386
same,SPOT peptide array binding signal intensity,SpHse1,274
same,SPOT peptide array binding signal intensity,SpLsb1,50.5
same,SPOT peptide array binding signal intensity,SpLsb4,≤ 0
same,SPOT peptide array binding signal intensity,SpMyo1,14.5
same,SPOT peptide array binding signal intensity,SpNbp2,53
same,SPOT peptide array binding signal intensity,SpPex13,52
same,SPOT peptide array binding signal intensity,SpRvs167,66.2
same,SPOT peptide array binding signal intensity,SpSla1-D1-D2,1
same,SPOT peptide array binding signal intensity,SpSla1-D3,23.5
